Records with an inconclusive call do not appear. Where a call stands in place of a potency, no number is given. The source made the active and inactive calls. Calls come from the whole dose curve; as a rule, active = well fitted curve in the direction sought with a large enough effect; inconclusive = small, poorly fitted or top-dose-only effect, or another doubt; inactive = no such curve, though single readings can be large; an effect the other way counts as inactive or inconclusive. *1 amine or outer side, *2 acyl side, *3 side chain or, on linkers, in order; H or OH if unused. Where a SMILES comes first, the peptide text is derived from it. Bridges are numbered along the chain shown (N, C = ends). [ ]: non-standard residue; d: D form. The star is where a group is joined. ξ: configuration not given here. ξhTyr(3S-OH,4S-OH,3'-OSO3H) = NC(C(=O)O)[C@H](O)[C@@H](O)c1ccc(O)c(OS(=O)(=O)O)c1; Orn(4R-OH,5R-OH) = O=C([C@H](C[C@@H](O)[C@@H](O)N[*:3])N[*:1])[*:2]; X2 = CCCCCOc1ccc(-c2cc(-c3ccc(C(=O)*)cc3)no2)cc1; X3 = C[C@H]1CN([*:1])C(C(=O)[*:2])[C@H]1O; ξGln(3R-OH) = NC(=O)C[C@@H](O)C(N)C(=O)O; ξPro(4R-OH) = O=C(O)C1C[C@@H](O)CN1; ξThr(3R) = C[C@@H](O)C(N)C(=O)O

In the first test the test system is Zika virus NS2B-NS3 protease (linked). As to the kind of experiment: 384 well plate NINDS AMC confirmatory qHTS for Zika virus inhibitors (AID 1347163). Note: nearly all actives have a fitted effect of over 50% in size. Note: potency is the fitted concentration of half-maximal effect. Particulars: Recombinant NS2B-NS3 protease, Ac-VKTGKR-AMC fluorescence; series mostly up to 100 µM. The method, boiled down:
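Linked NS2B-NS3 protease (final 5 nM, 30 nM or 60 nM) was preincubated with compounds (final up to 1 mM) for ~15 minutes. Ac-VKTGKR-AMC substrate (final 30 microM) then reacted for 25 minutes at room temperature in the dark. Fluorescence (ex 355/em 460 nm) was normalized to no-enzyme and no-inhibitor controls.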
(qHTS replaces the single test concentration by a dilution series.)
Turning to `COc1cc(Nc2ccc([N+](=O)[O-])cc2C(=O)O)cc2ccccc12`, the Potency was 2.82 µM (active).

Turning to `Cc1ccc2[nH]c(=O)c(C3=NN(C(=O)CCC(=O)O)C(c4ccc(Br)cc4)C3)c(-c3ccccc3)c2c1` (centres undefined), the Potency entry is “inactive”.

In the case of `COc1cc2c(c(O)c1OC/C=C(\C)CC/C=C(/C)CCC=C(C)C)CN(C(CCC(=O)O)C(=O)O)C2=O` (centres undefined), the Potency was 8.91 µM (active).

Consider `C/C=C/C=C/C=C/C(=O)O[C@@H]1[C@@H](OC)C2=C(C(=O)N(C(CCC(=O)O)C(=O)O)C2)[C@@]2(C)CCCC(C)(C)[C@H]12` (some centres undefined), for which the Potency is 2.24 µM (active).

For `O=C1NC(=O)/C(=C/c2cccc(C(F)(F)F)c2)S1`, the Potency was 100 µM (active).

Consider `C/C(=C\CC/C(C)=C/CC[C@]1(C)CCc2cc(O)cc(C)c2O1)CC/C=C(\C)C(=O)O`, for which the Potency was 5.01 µM (active).

With `Cc1cc(C)c2nc(-c3ccccn3)cc(C(=O)Nc3ccc(S(=O)(=O)Nc4onc(C)c4C)cc3)c2c1`, the Potency is 5.01 µM (active).

In the case of `O=C(O)C1(c2ccc(-c3ccc(Cl)c(Cl)c3)c(F)c2)CC1`, the Potency was 14.1 µM (active).

In the case of `C=C1C2CCC3C(CCC4[C@@]3(C)CCC[C@@]4(C)C(=O)O)(C2)[C@@H]1OC(=O)/C(C)=C\C` (some centres undefined), the Potency is 39.8 µM (active).

Tested on in a further test: not listed separately
As to the kind of experiment: Vero cells viability qHTS for Zika virus inhibitors (AID 1347167). Particulars: cytotoxicity counter-screen (Zika); series mostly up to 45.9 µM. A digest of the protocol: (§1)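 Counter-screen for cytotoxicity of hits from NS2B-NS3 protease qHTS. Overnight-attached cells (2.5 x 10^5 cells/mL, DMEM/4% FBS) were dosed in titration, incubated 24 to 48 hours, then assayed by CellTiter Glo.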
In the case of `COc1cc(Nc2ccc([N+](=O)[O-])cc2C(=O)O)cc2ccccc12`, the compound was called inactive.

On to `CCCCCOc1ccc(-c2cc(-c3ccc(C(=O)N[C@H]4C[C@@H](O)[C@@H](O)NC(=O)C5[C@@H](O)[C@@H](C)CN5C(=O)C([C@H](O)CC(N)=O)NC(=O)C([C@H](O)[C@@H](O)c5ccc(O)c(OS(=O)(=O)O)c5)NC(=O)C5C[C@@H](O)CN5C(=O)C([C@@H](C)O)NC4=O)cc3)no2)cc1` (stereo partly drawn) (X2-[Orn(4R-OH,5R-OH)][ξThr(3R)][ξPro(4R-OH)][ξhTyr(3S-OH,4S-OH,3'-OSO3H)][ξGln(3R-OH)][X3]; lactam 1-C), for which the call was inactive.

Consider `Cc1ccc2[nH]c(=O)c(C3=NN(C(=O)CCC(=O)O)C(c4ccc(Br)cc4)C3)c(-c3ccccc3)c2c1` (centres undefined), for which the compound was classed as inactive.

For the compound `COc1cc(/C=C/c2ccccc2)c(C(=O)O)c(O)c1CC=C(C)C`, the outcome was inactive.

`COc1cc2c(c(O)c1OC/C=C(\C)CC/C=C(/C)CCC=C(C)C)CN(C(CCC(=O)O)C(=O)O)C2=O` (centres undefined): the result was inactive.

`C/C=C/C=C/C=C/C(=O)O[C@@H]1[C@@H](OC)C2=C(C(=O)N(C(CCC(=O)O)C(=O)O)C2)[C@@]2(C)CCCC(C)(C)[C@H]12` (some centres undefined): the compound was called inactive.

In the case of `CC1C(O)C(O)C2C(C(=O)OCCc3ccc(O)cc3)=COC(O[C@@H]3O[C@H](CO)[C@@H](O)[C@H](O)[C@H]3O)C12` (some centres undefined), the compound was called inactive.

For the compound `C/C(=C\CC/C(C)=C/CC[C@]1(C)CCc2cc(O)cc(C)c2O1)CC/C=C(\C)C(=O)O`, the outcome was inactive.

`Cc1cc(C)c2nc(-c3ccccn3)cc(C(=O)Nc3ccc(S(=O)(=O)Nc4onc(C)c4C)cc3)c2c1`: the compound was called inactive.

As for `O=C(O)C1(c2ccc(-c3ccc(Cl)c(Cl)c3)c(F)c2)CC1`, the compound was classed as inactive.

For `COc1cc(C)c(C(=O)OC2C(C)OC(OC3CCC(C)C4C3C=C(C)C3/C(C)=C\CC/C(C)=C/C5(C)C=C(C(=O)O)C(C)CC56OC(=O)/C(=C(\O)C34C)C6=O)C(O)C2O)c(OC)c1` (centres undefined), the outcome was inactive.

For `C=C1C2CCC3C(CCC4[C@@]3(C)CCC[C@@]4(C)C(=O)O)(C2)[C@@H]1OC(=O)/C(C)=C\C` (some centres undefined), the call was inactive.

Tested on in a further test: not listed separately
As to the kind of experiment: HepG2 cells viability qHTS for Zika virus inhibitors (AID 1347168). The conditions noted are these: Zika counter-screen; series mostly up to 45.9 µM. The method, boiled down:
as §1
With `COc1cc(Nc2ccc([N+](=O)[O-])cc2C(=O)O)cc2ccccc12`, the outcome was inactive.

`CCCCCOc1ccc(-c2cc(-c3ccc(C(=O)N[C@H]4C[C@@H](O)[C@@H](O)NC(=O)C5[C@@H](O)[C@@H](C)CN5C(=O)C([C@H](O)CC(N)=O)NC(=O)C([C@H](O)[C@@H](O)c5ccc(O)c(OS(=O)(=O)O)c5)NC(=O)C5C[C@@H](O)CN5C(=O)C([C@@H](C)O)NC4=O)cc3)no2)cc1` (stereo partly drawn) (X2-[Orn(4R-OH,5R-OH)][ξThr(3R)][ξPro(4R-OH)][ξhTyr(3S-OH,4S-OH,3'-OSO3H)][ξGln(3R-OH)][X3]; lactam 1-C): the outcome was inactive.

Regarding `Cc1ccc2[nH]c(=O)c(C3=NN(C(=O)CCC(=O)O)C(c4ccc(Br)cc4)C3)c(-c3ccccc3)c2c1` (centres undefined), the call was inactive.

Turning to `COc1cc(/C=C/c2ccccc2)c(C(=O)O)c(O)c1CC=C(C)C`, the compound was classed as inactive.

For the compound `COc1cc2c(c(O)c1OC/C=C(\C)CC/C=C(/C)CCC=C(C)C)CN(C(CCC(=O)O)C(=O)O)C2=O` (centres undefined), the compound was classed as inactive.

Take `C/C=C/C=C/C=C/C(=O)O[C@@H]1[C@@H](OC)C2=C(C(=O)N(C(CCC(=O)O)C(=O)O)C2)[C@@]2(C)CCCC(C)(C)[C@H]12` (some centres undefined): the call was inactive.

With `O=C1NC(=O)/C(=C/c2cccc(C(F)(F)F)c2)S1`, the result was inactive.

`CC1C(O)C(O)C2C(C(=O)OCCc3ccc(O)cc3)=COC(O[C@@H]3O[C@H](CO)[C@@H](O)[C@H](O)[C@H]3O)C12` (some centres undefined): the compound was called inactive.

Take `C/C(=C\CC/C(C)=C/CC[C@]1(C)CCc2cc(O)cc(C)c2O1)CC/C=C(\C)C(=O)O`: the result was inactive.

For the compound `Cc1cc(C)c2nc(-c3ccccn3)cc(C(=O)Nc3ccc(S(=O)(=O)Nc4onc(C)c4C)cc3)c2c1`, the result was inactive.

On to `O=C(O)C1(c2ccc(-c3ccc(Cl)c(Cl)c3)c(F)c2)CC1`, for which the compound was classed as inactive.

Turning to `COc1cc(C)c(C(=O)OC2C(C)OC(OC3CCC(C)C4C3C=C(C)C3/C(C)=C\CC/C(C)=C/C5(C)C=C(C(=O)O)C(C)CC56OC(=O)/C(=C(\O)C34C)C6=O)C(O)C2O)c(OC)c1` (centres undefined), the call was inactive.

For the compound `C=C1C2CCC3C(CCC4[C@@]3(C)CCC[C@@]4(C)C(=O)O)(C2)[C@@H]1OC(=O)/C(C)=C\C` (some centres undefined), the compound was called inactive.

Source of the values: PubChem BioAssay (NCATS).
